Assay outcomes: PubChem BioAssay, The Scripps Research Institute Molecular Screening Center
MBD2 inh: inhibitors of human MBD2 binding to methylated oligonucleotide; TR-FRET; inhibition, % at 4.4 µM; 0.31% of 370,000 active; AID 686964; in the data active means inhibition above about 13%
UHRF1 MBD2 ctr: blocks human UHRF1 binding to methylated DNA; inhibition, % at 4.4 µM; 0.75% of 370,000 active; UHRF1 binding to methylated oligo, TR-FRET; Q96T88; AID 687016; in the data active means inhibition above about 21%;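 further: UHRF1 SRA domain binding a hemimethylated CpG hairpin DNA probe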
Target sequence (Q96T88 whole entry, looked up, the tested form may be a part): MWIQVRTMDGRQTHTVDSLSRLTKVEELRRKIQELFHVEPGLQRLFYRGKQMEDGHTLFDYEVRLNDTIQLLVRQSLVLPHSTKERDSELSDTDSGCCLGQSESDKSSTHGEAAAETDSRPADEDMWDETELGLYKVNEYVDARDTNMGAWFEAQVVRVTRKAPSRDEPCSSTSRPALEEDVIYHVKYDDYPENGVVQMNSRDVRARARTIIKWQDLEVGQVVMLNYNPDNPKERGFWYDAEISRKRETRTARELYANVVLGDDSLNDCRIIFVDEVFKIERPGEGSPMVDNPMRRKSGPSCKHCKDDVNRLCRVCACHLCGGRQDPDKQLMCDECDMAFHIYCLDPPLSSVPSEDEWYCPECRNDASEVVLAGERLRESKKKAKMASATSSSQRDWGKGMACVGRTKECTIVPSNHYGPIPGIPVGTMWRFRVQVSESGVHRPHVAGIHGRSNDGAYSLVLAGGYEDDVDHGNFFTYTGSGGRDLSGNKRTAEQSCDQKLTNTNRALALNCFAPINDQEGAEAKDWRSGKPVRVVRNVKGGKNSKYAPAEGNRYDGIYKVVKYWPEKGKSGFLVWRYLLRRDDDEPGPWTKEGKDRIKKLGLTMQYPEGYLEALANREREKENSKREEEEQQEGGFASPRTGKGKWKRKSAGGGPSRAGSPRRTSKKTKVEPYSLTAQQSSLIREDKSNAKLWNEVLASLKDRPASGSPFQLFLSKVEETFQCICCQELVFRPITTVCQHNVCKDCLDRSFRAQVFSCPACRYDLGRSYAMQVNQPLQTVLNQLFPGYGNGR
LEDGF integ inh: blocks HIV-1 LEDGF/p75-dependent DNA integration. inhibition, % at 3.7 µM. TR-FRET IN-LEDGF/p75 DNA integration, Eu/Cy5. AID 743269. 0.64% of 370,000 active;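 active means inhibition above the screen-wide mean plus 3 SD, cut at about 13% in these data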;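 further: signal is the Cy5 over europium emission ratio at 671 and 618 nm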
PLC-gamma1 inh: inhibitors of human phospholipase C gamma1; inhibition, % at 12.2 µM; purified PLC-gamma1, fluorogenic substrate, fluorescence; P19174; AID 720700; 0.84% of 370,000 active; in the data active means inhibition above about 9.5%
PLC-beta3 inh: blocks human PLC-beta3 enzyme activity; Q01970; 0.18% of 370,000 active; Purified PLC-beta3, fluorogenic substrate, fluorescence; inhibition, % at 12.2 µM; in the data active means inhibition above about 11%
IN multimer up: HIV-1 integrase multimerization activation, counter-screen | TR-FRET HIV-1 integrase multimerization, biochemical | shares compounds with LEDGF integ inh | activation, % at 7.7 µM | 17% of 2,000 active; in the data active means activation above about 8.9%
TR-FRET interf: counter-screen for LEDGF/p75 integration inhibitors: TR-FRET optical interference; shares compounds with LEDGF integ inh; 2,000 tested, under 10 active; TR-FRET optical interference counterscreen, HIV-1 IN multimerization; inhibition, % at 7.7 µM;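 active means inhibition above the mean over all tested compounds plus 3 SD, which no compound reached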
IN-LEDGF confirm: LEDGF/p75-dependent HIV-1 integration inhibition, confirmation | shares compounds with LEDGF integ inh | inhibition, % at 3.7 µM | 36% of 2,000 active | AID 1053136 | TR-FRET LEDGF/p75-dependent HIV-1 integration, biochemical; in the data active means inhibition above about 14%
Numbers stand for hits; 0 = inactive; - = no result shown. The list is not random: actives were taken first. Their share in the collection is about 2.3%.

SMILES	MBD2 inh	UHRF1 MBD2 ctr	LEDGF integ inh	PLC-gamma1 inh	PLC-beta3 inh	IN multimer up	TR-FRET interf	IN-LEDGF confirm
Cc1ccc(CNC(=O)C2CC(=O)N(C3CCCC3)C2)cc1 (centres undefined)	0	0	0	0	0	-	-	-
O=[N+]([O-])c1c(Nc2ccccn2)cc(Cl)c2nonc12	0	0	70	0	0	0	0	40
CCN(CC(=O)Nc1c(F)cccc1F)C(=O)C1CC(=O)N(CCc2ccccc2)C1 (centres undefined)	0	0	35	0	0	0	0	0
O=C(NCc1ccc(C(=O)NC2CCCC2)cc1)c1cccc(Br)c1	0	0	0	0	0	-	-	-
CN1CCC/C1=C/C=C1\SC(=S)NC1=O	0	0	17.6	0	0	17.0	0	0
N#Cc1c(N)[nH]c(C(=O)c2ccccc2)c1-c1ccccc1Br	0	0	32	0	0	0	0	0
CCOC(=O)CCCCC(=O)c1[nH]c(=O)[nH]c1CSc1nnc2c3ccccc3n(C(C)C)c2n1	0	0	28	0	0	0	0	0
C=CCN(c1ccccc1)S(=O)(=O)c1cccc(C(=O)NCC(c2ccc(F)cc2)N2CCOCC2)c1 (centres undefined)	0	0	0	0	0	-	-	-
Cc1ccc(NC(=O)CSCc2ccco2)cc1	0	0	0	0	0	-	-	-
NC(=O)NOCc1ccc(F)cc1Cl	0	0	0	0	0	-	-	-
CCNC(=O)c1ccccc1SCc1ccccc1	0	0	14	0	0	0	0	0
O=C(O)c1ccc(S(=O)(=O)c2ccc3c(c2)C(=O)N(c2ccc(O)cc2)C3=O)cc1	0	0	16	0	0	0	0	0
O=C(c1ccncc1F)N1CCC(n2nnc3ncccc32)CC1	0	0	0	0	0	-	-	-
O=C1CC(c2ccccc2)=NN1c1ccccc1	0	0	20.8	0	0	0	0	0
Cc1ccc(/C=C/S(=O)(=O)NCC(=O)OCC(=O)Nc2ccc(C(=O)N(C)C)cc2)cc1	0	0	0	0	0	-	-	-
CNC(=O)CSc1nc2ccccc2c(=O)n1-c1cc(OC)ccc1OC	0	0	17.5	0	0	0	0	0
CCN(CC)C(=O)C1=C(C)N(Cc2ccc(C(C)(C)C)cc2)C(=O)C(CC(=O)NC(c2ccccc2)c2ccccc2)C1 (centres undefined)	0	0	70	0	0	0	0	0
O=C(c1ccccc1)N1CC[C@H]2[C@H](CCCN2Cc2cc(F)cc(F)c2)C1	0	0	0	0	0	-	-	-
Cn1nnnc1SCCNCc1cccc2ccccc12	0	0	0	0	0	-	-	-
COc1cccc(NC(=O)Nc2c(-c3ccc(F)cc3)nc3ncccn23)c1	0	0	0	0	0	-	-	-
CCOC(=O)c1cnc(SCC(=O)NNC(=O)c2ccco2)nc1N	0	0	72	0	0	0	0	0
CCN1CCN(C(c2ccc(OC)cc2)c2nnnn2Cc2ccc3c(c2)OCO3)CC1 (centres undefined)	0	0	0	0	0	-	-	-
Nc1cc(OC(=O)c2cccs2)nn1S(=O)(=O)c1ccccc1	0	0	0	0	0	-	-	-
COCCCNC(=O)C[C@H]1C[C@@]2(C(=O)OC)C(=C[C@H](C3CCCC3)O[C@@H]2C)N(CCc2ccc(OC)c(OC)c2)C1=O	0	0	0	0	0	-	-	-
CCOC(=O)N1CCN(C(=O)c2ccc3nc4ccc(Cl)cc4c(=O)n3c2)CC1	0	0	17.6	0	0	0	0	0
SMILES	MBD2 inh	UHRF1 MBD2 ctr	LEDGF integ inh	PLC-gamma1 inh	PLC-beta3 inh	IN multimer up	TR-FRET interf	IN-LEDGF confirm
CC1(C(=O)NCCC(F)(F)F)Cc2c(-c3cccc(C(N)=O)c3)ccnc2O1 (centres undefined)	0	0	14	0	0	0	0	0
C=C(C)/C=C1/C(Cc2ccccc2)N(CC2CC2)C(=N)N1C(=O)OCc1ccccc1 (centres undefined)	0	0	0	0	0	-	-	-
CCN(CC)c1ccc(NC(=O)Nc2ccc(C(C)=O)cc2)cc1	0	0	0	0	0	-	-	-
COc1cc(C(=O)NC(=S)N(CCc2ccccc2)CCc2ccccc2)cc(OC)c1OC	0	0	14	0	0	0	0	0
COc1ccc(/C=C2\CC3(OC(=O)c4ccco4)CCCN2C3)cc1 (centres undefined)	0	0	0	0	0	-	-	-
Oc1ccc2ccccc2c1CN1CCOCC1	0	0	0	0	0	-	-	-
Cc1nnc(N/N=C/c2ccc(-c3ccccc3F)o2)n1N	0	0	43.6	0	0	0	0	0
COc1cc(/C=C2\C(=O)N(CCC#N)N=C2C)ccc1OCC(=O)Nc1ccccc1	0	0	0	0	0	-	-	-
CC(=O)c1ccc(NC(=S)NC(=O)Cc2ccc(Cl)cc2)cc1	0	0	14.9	0	0	0	0	0
COC(=O)C1CN(Cc2ccc(Cl)cc2)CCS(=O)(=O)N1Cc1cn(Cc2ccc(Cl)cc2)nn1 (centres undefined)	0	0	0	0	0	-	-	-
Cc1ccc(Cn2cc(CN(C(C)(C)C)S(=O)(=O)c3ccccc3Br)nn2)cc1	0	0	0	0	0	-	-	-
COCCNC(=O)C1(C)CCCN(CCC(=O)c2ccc(Br)cc2)C1 (centres undefined)	0	0	0	0	0	-	-	-
Cc1nc(C(=O)NCCCO)cc2c1[nH]c1ccccc12	0	0	27	0	0	0	0	0
C/C(=N/NC(=O)c1cccnc1)c1cccc(O)c1	0	0	0	0	0	-	-	-
Oc1ccc(NCc2cccc(OCc3ccccc3)c2)cc1	0	0	15.8	0	0	8.9	0	40.6
COC/C=C/C1=CC2=CC(=O)C(C)(OC(=O)c3cnc4ccccc4n3)C(=O)C2=CN1Cc1ccccc1 (centres undefined)	0	0	15.2	0	0	0	0	0
Cc1ccccc1Cn1ccc(NC(=O)c2nc3ncccn3n2)n1	0	0	0	0	0	-	-	-
O=C(Nn1cnnc1)c1ccc([N+](=O)[O-])cc1Cl	0	0	0	0	0	-	-	-
C[C@H]1[C@@H](NCc2ccccc2)CC[C@@]23CCCN2C(=O)CCC[C@@H]13	0	0	0	0	0	-	-	-
O=C(NC(=S)N(CCc1ccccc1)CCc1ccccc1)c1ccco1	0	0	15	0	0	0	0	20
O=C1c2cccc(Cl)c2C(=O)c2c1cccc2N1CCCC1	0	0	32.2	0	0	0	0	0
C/C(=N\NS(=O)(=O)c1ccc(Br)cc1)c1ccncc1	0	0	0	0	0	-	-	-
COc1ccc(S(=O)(=O)N2CCOCC2)cc1C(=O)Nc1cc(C)on1	0	0	86	0	0	0	0	0
Cc1no[n+]([O-])c1COc1cccc(/C=N/Nc2nncn2N)c1	0	0	58	0	0	0	0	0
O=C(NNC(=O)C1CCN(S(=O)(=O)c2ccc(Cl)cc2)CC1)c1ccc(Cl)cc1	0	0	83.9	0	0	0	0	0
